Source: PubChem BioAssay (NCATS)
Values without a mark were called inactive. Records with an inconclusive call do not appear. A call without a number means that no potency is given here. The source made the active and inactive calls. Calls follow the shape of the dose curve; as a rule, active = well fitted curve in the direction sought with a large enough effect; inconclusive = small, poorly fitted or top-dose-only effect, or another doubt; inactive = no such curve, though single readings can be large; an effect the other way counts as inactive or inconclusive.

Experiments:
[1] = target: Glutathione peroxidase 1 (Homo sapiens) (UniProt P07203); assay: Primary qHTS Assay for Inhibitors of Recombinant Selenoprotein Glutathione Peroxidase 1 (GPX1) (AID 1845191); also: nearly all actives have a fitted effect of over 65% in size
Outline: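 10 nM GPX1 + cpd, 30 min RT; start w/ 1 mM GSH, 0.5 mM cumene hydroperoxide, 0.5 mM NADPH, 100 nM GR, 0.01% BSA; buffer 50 mM Tris-HCl pH 7.5, 2 mM EDTA, 150 mM NaCl; Fl 340/450, 0 & 15 min.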

[2] = target: Phospholipid hydroperoxide glutathione peroxidase GPX4 (Homo sapiens) (UniProt P36969); assay: Primary qHTS Assay for Inhibitors of Recombinant Selenoprotein Glutathione Peroxidase 4 (GPX4) (AID 1845192); also: nearly all actives have a fitted effect of over 65% in size; also: potency is read from the fitted curve at half-maximal effect; as to activity change, negative = inhibition: series mostly up to about 50 µM
Outline: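 NADPH consumption, followed by fluorescence at 340/450 nm between 0 and 15 min, reports GPX4 activity via coupled glutathione reductase (100 nM). Enzyme 200 nM was pre-exposed to compound 30 min; 0.5 mM cumene hydroperoxide and 1 mM GSH served as substrates.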

[3] = target: Luciferin 4-monooxygenase (Photinus pyralis) (UniProt P08659); assay: Primary firefly luciferase (FLuc) qHTS assay for identification of artifact compounds. (AID 1845220); also: nearly all actives have a fitted effect of over 60% in size; also: potency is read from the fitted curve at half-maximal effect; as to activity change, negative = inhibition: series mostly up to about 54 µM
Outline: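 Compounds sat 15 min at room temperature with 10 uM luciferin and 10 uM ATP (pH 7.6 Tris acetate). Firefly luciferase (10 nM final) was then added, and luminescence was read 5 min later. Data normalized to no-enzyme and DMSO controls were Hill-fitted.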

[4] = Primary fluorescence-based thiol-reactive (MSTI) qHTS assay for identification of artifact compounds. (AID 1845221); also: nearly all actives have a fitted effect of over 65% in size; also: potency is read from the fitted curve at half-maximal effect
Outline: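 One-hour, room-temperature, dark incubation of compound with 4 uM MSTI in PBS (pH 7.4, 2% DMSO) precedes a fluorescence read at 525 nm excitation, 598 nm emission; Hill-equation fitting yields concentration-response values.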

[5] = system: Nanoluciferase (engineered Oplophorus gracilirostris luciferase); assay: Primary Nanoluciferase (NLuc) qHTS assay for identification of artifact compounds. (AID 1845222); also: series mostly up to about 54 µM
Outline: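 Luminescence from secreted NLuc (filtered, 1:55-diluted S16 cell medium) read 5 min after Nano-Glo substrate; compounds preincubated 15 min, RT. Hill fits of inhibition normalized to DMSO and no-enzyme.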

[6] = Primary redox qHTS assay for identification of artifact compounds. (AID 1845223)
Outline: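 Amplex Red (25 uM) and HRP (250 mU/mL) in HBSS, with compounds for 15 min, then 250 uM DTT for 30 min, room temperature, dark. Fluorescence 525/598 nm read; normalized to DMSO and 10 uM DA3003; Hill fit.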

Phospholipid hydroperoxide glutathione peroxidase GPX4 (Homo sapiens), sequence (P36969 whole entry, looked up): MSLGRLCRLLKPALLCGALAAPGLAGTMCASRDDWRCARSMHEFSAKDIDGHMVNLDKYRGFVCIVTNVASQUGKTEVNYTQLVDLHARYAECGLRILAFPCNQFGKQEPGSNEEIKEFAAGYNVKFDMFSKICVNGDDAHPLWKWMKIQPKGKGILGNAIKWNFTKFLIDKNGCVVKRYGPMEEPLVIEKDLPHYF
Glutathione peroxidase 1 (Homo sapiens), sequence (P07203 whole entry, looked up): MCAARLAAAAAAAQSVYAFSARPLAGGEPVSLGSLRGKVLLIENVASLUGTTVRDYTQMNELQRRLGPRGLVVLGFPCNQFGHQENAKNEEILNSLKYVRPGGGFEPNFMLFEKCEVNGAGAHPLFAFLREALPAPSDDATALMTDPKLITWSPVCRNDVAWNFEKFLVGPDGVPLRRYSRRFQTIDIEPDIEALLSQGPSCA

Row | Compound | Potency [1] | Potency [2] | Potency [3] | Potency [4] | Potency [5] | outcome [6] | activity change, negative = inhibition [3] | activity, negative = inhibition [5] | redox activity (% of DA3003) [6]
1 | CCCN(CCC)C(=O)C(CCC(=O)OCCCN1CCN(CCOC(=O)Cc2c(C)n(C(=O)c3ccc(Cl)cc3)c3ccc(OC)cc23)CC1)NC(=O)c1ccccc1 (stereo unspecified) | inactive | inactive | inactive | inactive | inactive | inactive | – | – | –
2 | CC(C(=O)O)c1ccc(/C=C2\CCCCC2=O)cc1 (stereo unspecified) | inactive | inactive | 23.9 µM (active) | inactive | inactive | inactive | – | – | –
3 | Brc1ccc([C@H]2CN3CCSC3=N2)cc1 | inactive | inactive | inactive | inactive | inactive | inactive | – | – | –
4 | CC1c2ccccc2CN1NC(=O)c1ccc(Cl)c(S(N)(=O)=O)c1 (stereo unspecified) | inactive | inactive | inactive | inactive | – | inactive | – | – | –
5 | Nc1ncnc2nc[nH]c12 | – | inactive | – | – | – | – | – | – | –
6 | CC(C)(C)c1nnc(NS(=O)(=O)c2ccccc2)s1 | inactive | inactive | inactive | inactive | – | inactive | – | – | –
7 | O=C(O)CNC(=O)CNC(=O)CNC(=O)CSC(=O)c1ccccc1 | inactive | inactive | inactive | inactive | inactive | inactive | – | – | –
8 | CC(=O)Nc1ccn(C2COC(COC(=O)c3ccccc3)O2)c(=O)n1 (stereo unspecified) | inactive | – | inactive | inactive | inactive | inactive | – | – | –
9 | O=C1NC(c2cccc([N+](=O)[O-])c2)=CCN1c1ccccc1O | inactive | – | inactive | – | inactive | – | – | – | –
10 | Nc1ncnc2n[nH]c(Nc3ccc(F)cc3)c12 | inactive | – | inactive | – | inactive | inactive | – | – | –
11 | CC(=O)O[C@@H]1C(=O)O[C@@H]2[C@H]1OC(=O)[C@@H]2OC(C)=O | inactive | – | inactive | inactive | inactive | inactive | – | – | –
12 | N[C@@H](Cn1ccc(=O)c(O)c1)C(=O)O | inactive | inactive | – | – | – | – | -9.21% [at 6.45 µM] | -6.53% [at 6.45 µM] | -4.94% [at 6.41 µM]
13 | C=CCOc1cc(Cl)ccc1C(=O)NCCN(CC)CC | inactive | inactive | inactive | inactive | inactive | inactive | – | – | –
14 | CN(CC1(C)CCCO1)S(=O)(=O)c1ccc(Cl)c(S(N)(=O)=O)c1 (stereo unspecified) | inactive | inactive | inactive | inactive | inactive | inactive | – | – | –
15 | CC[C@@]1(O)C(=O)OCc2c1cc1n(c2=O)Cc2c-1nc1ccccc1c2/C=N/OC(C)(C)C | – | 12.6 µM (active) | – | – | – | – | – | – | –
16 | CC1CC(=O)NN=C1c1ccc(NCC(C)(C)NCC(O)COc2cc(Cl)ccc2C#N)cc1 (stereo unspecified) | – | – | inactive | – | inactive | inactive | – | – | –

Row | Compound | Potency [1] | Potency [2] | Potency [3] | Potency [4] | Potency [5] | outcome [6] | activity change, negative = inhibition [3] | activity, negative = inhibition [5] | redox activity (% of DA3003) [6]
17 | O=C(CCCCCCCCC#CI)Oc1ccccc1 | inactive | inactive | inactive | inactive | – | inactive | – | – | –
18 | Cn1cc(S(C)=O)c(=O)c2ccc(F)cc21 (stereo unspecified) | inactive | inactive | inactive | inactive | inactive | inactive | – | – | –
19 | O=[N+]([O-])c1ccc(-c2nc(-c3ccc(F)cc3)c(-c3ccncc3)[nH]2)cc1 | inactive | – | inactive | – | inactive | inactive | – | – | –
20 | CCc1cc(S(=O)(=O)O)c2cc(C(C)C)cccc1-2 | inactive | inactive | inactive | 0.844 µM (active) | inactive | inactive | – | – | –
21 | CC(C(O)c1ccccc1)N(C)CCOC(c1ccccc1)c1ccccc1 (stereo unspecified) | inactive | inactive | inactive | inactive | inactive | inactive | – | – | –
22 | O=C(CCC1CCN(Cc2ccccc2)CC1)c1ccc2c(c1)NCCCC2 | inactive | inactive | inactive | inactive | inactive | inactive | – | – | –
23 | O=C(O)[C@H](O)[C@@H](O)[C@H](O[C@@H]1O[C@H](CO)[C@H](O)[C@H](O)[C@H]1O)[C@H](O)CO | – | inactive | – | – | – | – | – | – | –
24 | CO[C@]1(NC(=O)CSC(F)F)C(=O)N2C(C(=O)O)=C(CSc3nnnn3CCO)CO[C@H]21 | inactive | inactive | inactive | inactive | inactive | inactive | – | – | –
25 | O=C(O)Cc1ccccc1Oc1ccc(Cl)cc1Cl | inactive | inactive | inactive | inactive | – | inactive | – | – | –
26 | CN1[C@@H]2CC[C@H]1CC(NC(=O)n1c(=O)[nH]c3ccccc31)C2 (stereo partly specified) | inactive | – | inactive | inactive | inactive | inactive | – | – | –
27 | O=C1CC[C@H](C(=O)N2CCCCC2)N1 | inactive | inactive | inactive | inactive | inactive | inactive | – | – | –
28 | COc1cc(NS(=O)(=O)c2ccc(N)cc2)nc(C)n1 | inactive | – | inactive | inactive | inactive | inactive | – | – | –
29 | CCOC(=O)c1ccc(OCCN2C[C@H](O)[C@@H](O)[C@H](O)[C@H]2CO)cc1 | inactive | inactive | inactive | inactive | inactive | inactive | – | – | –
30 | CC1CN(c2cc3c(cc2F)c(=O)c(C(=O)O)cn3-c2ccc(F)cc2F)CCN1 (stereo unspecified) | – | inactive | inactive | inactive | inactive | inactive | – | – | –
31 | O=C1[C@@H]2[C@H]3CC[C@H](C3)[C@@H]2C(=O)N1CCCCN1CCN(c2ncccn2)CC1 | inactive | inactive | inactive | inactive | inactive | inactive | – | – | –
